Only some compounds are listed: those with a hit (about 0.74% of all), similar ones and a draw of the others.
Akt phos inh: blocks phosphorylation of Akt | Neuro2A IGF-stimulated pAkt S473 HTRF, 20 min; stronger effect = lower value | activity change, % for hits at 50 µM | 360,000 tested, 0.32% active; in the data active = activity change below about -80%; inconclusive = mostly about -51% to -80%; note: % is set by controls: 0 for no effect and ±100 for the full control effect
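Single-point screen (50 µM final compound) in Neuro2A cells stimulated 20 min with 6 nM IGF at 37 deg C. After lysis, Ser473-phosphorylated Akt read by HTRF (ex 330 nm, em 615/665 nm) as the 665/615 ratio.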
TSHR antagonist: antagonists of human thyroid stimulating hormone receptor | TSHR-expressing cells, TSH-stimulated cAMP HTRF, 2 h; stronger effect = lower value | 330,000 tested, 0.2% active | activity change, negative = inhibition, % at 11.5 µM | P16473;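 active = activity change below a set negative limit, meaning inhibition stronger than a set level, cut at about -70% in these data; inconclusive = activity change between two set negative limits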; note: % is set by controls: 0 for no effect and ±100 for the full control effect
Target sequence (P16473 whole entry, looked up): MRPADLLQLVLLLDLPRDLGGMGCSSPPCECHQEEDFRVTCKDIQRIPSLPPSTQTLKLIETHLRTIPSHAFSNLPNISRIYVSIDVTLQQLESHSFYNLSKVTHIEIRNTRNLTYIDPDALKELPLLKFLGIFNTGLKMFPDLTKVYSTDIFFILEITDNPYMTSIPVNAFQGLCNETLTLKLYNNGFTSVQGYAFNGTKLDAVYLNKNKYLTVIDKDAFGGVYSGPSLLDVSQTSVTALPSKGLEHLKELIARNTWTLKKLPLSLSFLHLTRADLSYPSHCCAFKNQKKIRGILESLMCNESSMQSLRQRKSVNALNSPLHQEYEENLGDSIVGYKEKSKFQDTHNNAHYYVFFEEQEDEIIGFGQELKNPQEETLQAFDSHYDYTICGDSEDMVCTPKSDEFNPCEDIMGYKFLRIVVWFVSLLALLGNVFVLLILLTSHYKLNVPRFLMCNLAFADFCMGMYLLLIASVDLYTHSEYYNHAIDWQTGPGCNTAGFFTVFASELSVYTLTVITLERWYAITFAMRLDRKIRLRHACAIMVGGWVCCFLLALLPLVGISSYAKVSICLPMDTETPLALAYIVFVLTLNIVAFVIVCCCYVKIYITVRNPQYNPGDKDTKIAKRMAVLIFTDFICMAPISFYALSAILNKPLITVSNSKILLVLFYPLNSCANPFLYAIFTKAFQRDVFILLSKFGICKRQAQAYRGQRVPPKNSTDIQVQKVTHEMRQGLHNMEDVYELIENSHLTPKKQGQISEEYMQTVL
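Freshly harvested TSHR cells receive pin-tooled compound, then EC80 TSH at 4nM final. After 2 hours at 37 deg C, antibody in lysis buffer and cAMP-d2 are added; 30 minutes at ambient temperature precede the HTRF read.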
TCR act: activators of T cell receptors. primary human leukocytes, anti-CD3, IL-2 HTRF, 48 h. Potency, µM (series often up to 9.22 µM), for the others: at the highest dose activation of IL-2 secretion, hits mostly activators. AID 504894. 330,000 tested, under 10 active; active = well fitted activation curve with a large enough effect; inconclusive = small, poorly fitted or top-dose-only effect, or another doubt; inactive = no such curve, though single readings can be large or run the other way; note: % of control where 0% means no effect
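TCR engagement came from a-CD3 beads alone, with compounds added to primary human leukocytes for 48 hr. Secreted IL-2 bridged europium cryptate- and d2-labelled anti-IL-2 antibodies, giving FRET emission at 665nm after 320nm excitation.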
CCT modulator: modulators of cytosolic chaperonin (CCT/TRiC) activity; purified chaperonin ATPase assay, HTRF ADP detection, 30 min; activity change, % (concentration not given with the values), hits read low; 360,000 tested, 0.3% active; in the data active = activity change below about -30%; note: % is set by controls: 0 for no effect and ±100 for the full control effect
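ATPase activity: ADP formed was measured by HTRF Transcreener (665/615 nm ratio) after 30 min at 37 deg C with 10 uM ATP. Compounds screened at one 76 uM concentration against 40 or 20 nM TRiC in Tris pH 7.4/KCl/MgCl2/DTT buffer.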
Numbers without * were called inactive; i = inactive; ? = inconclusive; . = no result given; [ ] = another dose, or the depositor's remark.

SMILES | Akt phos inh | TSHR antagonist | TCR act | CCT modulator
C=CCn1c(=O)c2c(nc3n2CC(C)CN3CCc2ccccc2)n(C)c1=O (stereo not given) | i | 10 | -7% | 0
CC1(c2ccccc2Cl)NC(=O)N(CC(=O)NCc2ccc3c(c2)OCO3)C1=O (stereo not given) | i | 18 | -2% | 0
CCCCCOC(=O)Nc1ccc(S(=O)(=O)Nc2cccc([N+](=O)[O-])c2)cc1 | i | 1 | 6%[46.1 µM] | -53*
CCOCC(=O)Nc1nnc(SCCOC)s1 | -85%* | -3 | 5% | -10
CC1(C)C2CCC1(C)C(OC(=O)c1ccccc1C(=O)O)C2 (stereo not given) | i | 0 | 7% | 0
CCC(C)C(=O)Nc1c2c(nc3c1CCC3)CCCC2 (stereo not given) | -101%* | -11 | 1% | -4
COC(=O)c1cccc(N(CC(=O)NC2CCCCC2)C(=O)CNC(=O)c2cccs2)c1 | i | -1 | 2% | 0
Cc1ccccc1NC(=O)C1CCCN(C(=O)Nc2ccc(F)cc2)C1 (stereo not given) | i | -4 | -5% | -2
Cc1ccc(CNC(=O)CN2C(=O)CSc3ccc(S(=O)(=O)N4CCC(C)CC4)cc32)cc1 | i | -13 | -2% | 1
Cc1ccccc1NC(=O)CSc1nc(N)c(C#N)c(-c2cccs2)c1C#N | -101%* | -18 | 4% | -1
CCn1nc([N+](=O)[O-])c(C(C#N)c2nc3ccccc3n2C)c(Cl)c1=O (stereo not given) | i | -12 | -3%[46.1 µM] | 2
Cc1ccc(CCNC(=O)CN2C(=O)COc3ccc(S(=O)(=O)N4CCC(C)CC4)cc32)cc1 | i | -136* | -3% | 1
COc1ccccc1C1CC(=O)Oc2cc(C)c(Cl)c(C)c21 (stereo not given) | i | -18 | -10%[46.1 µM] | 1
CC(C)NC(=O)C1(C)CCN1Cc1ccc(Cl)cc1 (stereo not given) | i | . | . | 1
Cc1ccc(-c2nc3ncccc3o2)cc1NC(=O)c1ccc2c(c1)OCO2 | i | . | 1% | -1
Cn1cc(Cl)c(C(=O)N/N=C/c2ccc3c4c(cccc24)CC3)n1 | i | -80* | 2% | 0
CC(C)NC(=O)NS(=O)(=O)c1cnccc1NC1CC2CCC1C2 (stereo not given) | -107%* | 2 | -5%[46.1 µM] | -1
CN1CCN(c2ccc(S(=O)(=O)N3CCOCC3)cc2)CC1 | i | -6 | 1% | -1
CCOC(=O)c1cc(-c2ccc3c(c2)OCO3)nc2onc(C)c12 | -117%* | 8 | 3% | 1
COc1ccc(CC(=O)Nc2cc(S(=O)(=O)N3CCOCC3)ccc2N2CCOCC2)cc1OC | i | . | 0% | -19
O=C(Nc1ccc([N+](=O)[O-])cc1Cl)c1cc(Cl)ccc1O | i | -91* | -2% | -3
COc1ccc(-n2ncc3c(=O)n(CC(=O)N(C(C)C)C(C)C)cnc32)cc1 | i | 2 | 3% | -3
COc1ccc(-c2cc(-c3ccccc3)c(C#N)c(SCC(=O)O)n2)cc1 | i | . | -12% | 2
COc1ccccc1NC(=O)Nc1nc(C(N)Cc2ccc(Cl)cc2)cs1 (stereo not given) | i | . | . | -4
Cc1cccc(C)c1OCCCn1ccnc1 | i | -130* | . | 0
SMILES | Akt phos inh | TSHR antagonist | TCR act | CCT modulator
CC(=O)c1ccc(S(=O)(=O)Oc2ccc(-c3ccc(C(=O)O)cc3)cc2)cc1 | i | -6 | -3% | 1
O=S(=O)(NCc1ccccc1)NCc1ccccc1F | i | 11 | 3% | -52*
COc1ccc(N2C(=O)C3C(c4ccc(C(=O)O)cc4)NC(Cc4ccccc4)(C(=O)O)C3C2=O)c([N+](=O)[O-])c1 (stereo not given) | i | 8 | 10% | 1
COc1ccc(Cc2nnc(SCC(=O)NCCc3ccccc3)o2)cc1 | i | 4 | 1% | -4
CCOC(=O)N1CCN(C(=O)c2oc3ccc(S(=O)(=O)N4CC(C)CC(C)C4)cc3c2C)CC1 (stereo not given) | i | -11 | . | -2
CCOC(=O)c1ccc(CN(Cc2ccccc2)S(=O)(=O)c2cccc([N+](=O)[O-])c2)cc1 | i | -8 | -6%[46.1 µM] | -33*
CC1(C)COC(/C=C/c2cccc([N+](=O)[O-])c2)=N1 | i | -13 | 4% | -39*
COc1ccc(-c2cc(C)no2)cc1S(=O)(=O)N1CCOc2ccccc21 | . | -13 | -5% | -81*
COc1ccc(Nc2oc(-c3cccs3)nc2C#N)cc1 | i | 14 | -5% | -37*
N#CC(C#N)=C1C=CC=CN1/C(=C\c1ccco1)C(=O)c1ccc(Br)cc1 | i | -91* | 2%[46.1 µM] | -2
Cc1ccc(Cl)cc1N1CCN(S(=O)(=O)c2ccc3c(c2)CC(=O)N3C)CC1 | i | 17 | -5% | -54*
O=C(c1cc2cc(Br)ccc2[nH]1)N1CCc2ccccc21 | i | 1 | 7% | -38*
CN(Cc1ccc(Cl)cc1)C(=O)c1ccccc1SCC(=O)N1CCCC1 | i | -3 | 4% | -50*
CCOC(=O)c1cc(-c2ccccc2)sc1NC(=O)CC(C)C | i | 17 | 0% | -2
CCC(=O)Nc1c(C(=O)N2CCN(c3ccccn3)CC2)cnn1-c1ccc(Cl)cc1 | i | 0 | 1%[46.1 µM] | -57*
COc1ccc(CC(=O)N(C)CC(=O)Nc2ccccc2SC)cc1 | i | -4 | -3% | -46*
Cc1ccc(S(=O)(=O)NC(=O)NCc2ccc3c(c2)OCO3)cc1 | -111%* | 0 | 0% | -3
COc1ccc(OC)c(NC(=O)CSc2nnc(C3CCCCC3)n2-c2ccccc2)c1 | -111%* | -6 | -6%[46.1 µM] | -2
COc1ccc(NC(=O)Cc2ccc(C)c(C)c2)cc1S(=O)(=O)N1CCCCC1 | i | -46 | -4%[46.1 µM] | 0
COCOCCn1cc(CN2CCS(=O)(=O)N(Cc3ccc(-c4ccc(Cl)c(Cl)c4)cc3)C(C)C2=O)nn1 (stereo not given) | i | . | . | -1
COc1ccc(NC(=O)CCc2c(C)nc3nc(C)nn3c2C)cc1 | -118%* | -2 | -2% | -2
CC(NC(=O)c1ccc(N(C)C)cc1)C1CC2CCC1C2 (stereo not given) | i | -5 | 1% | -44*
N#Cc1cn(CCOc2ccc(F)cc2)c2ccccc12 | -117%* | -32 | -6%[46.1 µM] | -4
CCOC(=O)c1nnn(-c2nonc2N)c1-c1ccc(OCC)cc1 | -112%* | -6 | -3% | -5
CCOC(=O)N1CCN(c2nc(SC)nc3sc4c(c23)CC(C)(C)OC4)CC1 | -86%* | 1 | 4% | -3
SMILES | Akt phos inh | TSHR antagonist | TCR act | CCT modulator
COc1ccc(-c2cc(-c3ccc(Cl)cc3)c(C#N)c(SCC(=O)O)n2)cc1 | i | -72* | 3% | -2
Cc1ccc(-c2nnc(-c3cccc(NC(=O)c4cccs4)c3)o2)cc1 | i | -6 | 7% | -44*
O=C(Nc1ccc(C(=O)N2CCCCC2)cc1)[C@H]1O[C@@H](n2ccc(=O)[nH]c2=O)[C@H](O)[C@@H]1O | i | . | . | 0
CC(C)C1Nc2ccc(C(=O)N3CCN(c4ccccn4)CC3)cc2NC1=O (stereo not given) | i | -113* | 0% | 0
CCCCc1nnc(NC(=O)Cc2ccc(OC)c(S(=O)(=O)N3CCOCC3)c2)s1 | i | -8 | 2% | 2
C=CC#CC1(O)CC(C)N(C)CC1C (stereo not given) | i | -4 | 1% | 0
Cc1ccnc2nc(C(=O)Nc3ccc(N4CCOCC4)cc3)nn12 | -103%* | 6 | 0% | 0
CCC1Sc2ccc(S(=O)(=O)Nc3ccc(OC)cc3)cc2NC1=O (stereo not given) | i | 1 | 9% | -2
Cc1cccc(C)c1NC(=O)c1nc(S(=O)(=O)Cc2ccccc2)ncc1Cl | i | ? | 5% | 1
